# High-throughput results (PubChem)
# EBV LMP1 NFkB: Epstein-Barr LMP1 NF-kappaB reporter inhibition; LMP1-induced NF-kappaB luciferase reporter cells, luminescence; inhibition, % at 12.5 µM; hit rate 0.69% among 350,000; AID 504558; in the data active = inhibition above about 41%;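 also: 0% = neutral control wells and 100% = reference inhibitor control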
# Shn3 3UTR inh: inhibitors of Schnurri-3 3'UTR reporter in osteoblasts | inhibition, % at 12.5 µM | Clone20 osteoblast Shn3 3'UTR firefly luciferase, 24 h | hit rate 0.52% among 360,000;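 active = mean inhibition of at least 75% with every replicate also reaching 75%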;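 also: 0% = median of neutral control wells and 100% = pilot-screen positive control compound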
# HIF-2a block: inhibitors of HIF-2a | 786-0 RCC cells HIF-2a reporter, luciferase luminescence, overnight | inhibition, % at 18.8 µM | hit rate 0.72% among 360,000;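 active = inhibition of the luminescence signal of 40% or more relative to plate controls, in a single-dose primary screen at 18.75 µM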
# CF NFkB block: inhibitors of cystic fibrosis induced NF-kB. KKLEB NF-kB-GFP reporter, PAF-induced, GFP fluorescence overnight. inhibition, % at 5 µM. hit rate 0.86% among 360,000;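 active = at least 50% inhibition at 5 µM, scaled per plate between neutral and stimulator controls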;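 also: PAF is a Pseudomonas aeruginosa culture filtrate used as stimulus; plate controls were PAF-stimulated DMSO wells for no effect and unstimulated DMSO wells for full effect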
# KKLEB cytotox: reduces viability of KKLEB cystic fibrosis airway cells | activity change (cytotoxicity), % at 5 µM | KKLEB CF airway cells viability, ATPlite luminescence, overnight; stronger effect = lower value; cells stimulated with P. aeruginosa culture filtrate | hit rate 0.36% among 360,000;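 active = corrected activity change at or below -50% at 5 µM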
# Peg3 promoter: Peg3 promoter activity inhibition | HeLa PEG-Prom luciferase reporter, luminescence, overnight | hit rate 1.7% among 360,000 | AID 588405 | inhibition, % at 20 µM;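 active = inhibition of at least 50% at 20 µM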
# An asterisk follows results filed as active; ? = inconclusive; · = no result shown. Rows were chosen to be rich in hits. Some 2.9% of all compounds tested hit in one or more screens of this group.
SMILES,EBV LMP1 NFkB,Shn3 3UTR inh,HIF-2a block,CF NFkB block,KKLEB cytotox,Peg3 promoter
O=[N+]([O-])c1ccccc1S(=O)(=O)N1CCN(C2CCN(Cc3ccccc3)CC2)CC1,-2,-2,-1,7,-10,0
COc1ccccc1-c1c(-c2ccc(O)cc2O)n[nH]c1C(F)(F)F,19,91*,10,-21,7,13
Cc1cc(-n2c(C)cc(C(=O)CSc3nncn3C)c2C)no1,-4,90*,-33,-12,2,-1
Oc1ccccc1Nc1nc(NCc2ccccc2)c2ccccc2n1,4,89*,-24,2,-31,19
Cc1ccc(S(=O)c2snnc2C)cc1 (stereo unspecified),-1,-3,20,8,-13,8
Cn1c2ccccc2c(=O)c2cc(C#CC3(O)CCCCC3)ccc21,11,31,11,-133,-72*,43
Cc1cc(-c2ccccc2)n(-c2cc(N/N=C/c3ccccc3O)ncn2)n1,21,89*,47*,74*,-54*,45
CC(C)CNC(=O)c1cccc2c1-c1ccccc1C2=O,-10,-17,15,4,-6,11
N#CNC(=Nc1ccccc1)SCc1ccc(C(=O)O)cc1,-3,-25,1,7,2,-4
COc1ccc(NC(=O)Cn2nnc(C(=O)NCc3ccccc3)c2N)cc1Cl,3,21,18,17,-11,12
O=C(c1cc2nc(-c3ccccc3)cc(-c3ccccc3)n2n1)N1CCN(C(=O)c2ccco2)CC1,28,30,24,8,-1,50*
c1ccc(-c2cc3ccccc3[nH]2)cc1,-20,-61,-269,12,-94*,-251
C(=N\Nc1nc2ccccc2[nH]1)/c1cccc2nccnc12,47*,57,-98,0,-18,-20
O=C(NC1CCOC1=O)OCc1ccccc1 (stereo unspecified),-1,-35,6,-10,5,-1
Cc1ccc(NC(=O)c2cc(-c3cccs3)nc3ccccc23)nc1,-8,34,-6,-3,0,41
COc1cc(OC)c(OC)cc1/C=N/Nc1nc2ccccc2[nH]1,10,-3,20,-1,13,0
O=C1N(c2ccccc2C(F)(F)F)O[C@]1(c1ccccc1)C1CCCC1,0,-3,5,47,1,77*
O=C(CCS(=O)(=O)c1ccccc1)Nc1nccs1,84*,0,1,-21,4,2
CC12CCC3c4ccc(O)cc4CCC3C1CC(=NO)C2O (stereo unspecified),2,-16,15,-24,6,-11
COc1ccc(/C=N/n2cnc3c([nH]c4ccc(C)cc43)c2=O)cc1CN1CCCC1,-3,-16,13,-8,-3,77*
CC(=O)C1=C(O)CC(c2ccccc2)CC1=NCCc1c(C)[nH]c2ccc(C)cc12 (stereo unspecified),11,3,4,0,-2,-1
CC12CCC(=O)C=C1C(F)CC1C2C(O)CC2(C)C1CCC2(O)C(=O)CO (stereo unspecified),11,8,22,76*,33,10
CN1/C(=C/c2cc[n+](C)c3ccccc23)C=Cc2ccccc21,47*,85,10,-31,-12,32
O=C1NC(Cc2ccc(O)cc2)c2nc3cc(Cl)ccc3c(=O)n2-c2cc3ccccc3cc21 (stereo unspecified),-46,66,-20,0,-9,57*
COc1ccccc1CNC(=O)COC(=O)c1ccc(C)c(S(=O)(=O)N2CCCCC2)c1,8,-3,11,-11,3,10
SMILES,EBV LMP1 NFkB,Shn3 3UTR inh,HIF-2a block,CF NFkB block,KKLEB cytotox,Peg3 promoter
N#CCC(=O)Nc1ccc(C(=O)OCC(=O)Nc2cccc(C(F)(F)F)c2)cc1,-5,0,1,-36,0,-2
O=C(CCCN1C(=O)/C(=C/c2cccs2)SC1=S)NNC(=O)c1ccccc1O,12,43,41*,-8,3,34
CCOc1ccc(S(=O)(=O)NC(C)(C)C)cc1-c1nc2c(C(C)(C)C)nn(C)c2c(=O)[nH]1,2,8,-54,1,-4,53*
COCc1c(C#N)c(NCCc2ccc(F)cc2)nc(C)c1[N+](=O)[O-],-3,19,5,-11,0,19
COc1ccc(/C=C/C(=O)Nc2ccc(OC)nc2)cc1,-14,-8,-99,11,2,-96
COc1ccc(-c2cc(C(=O)N3CCN(c4ccccn4)CC3)c3ccccc3n2)cc1,11,-90,-195,16,-61*,-47
O=C(O)CNC(=O)c1ccc(OC(F)F)cc1,3,-10,9,17,-6,-1
Cc1cc(C(=O)N2CCN(c3ccccc3Cl)CC2)c(C)o1,-18,-71,-228,4,7,-224
O=C(CN1CCN(S(=O)(=O)c2ccc(Br)cc2)CC1)N/N=C/c1ccc(Cl)c([N+](=O)[O-])c1,0,10,23,4,4,93*
Oc1[nH]c2ccccc2c1N=Nc1nc(Nc2ccccc2)nc(N2CCOCC2)n1,-7,83,-16,34,-15,70*
COc1cccc(SCc2noc(C(=O)NCCCN3CCOCC3)c2C(=O)NCCCN2CCOCC2)c1,6,-10,-1,-34,-9,2
CSc1ncccc1C(=O)NC1CCCCCCC1,-7,2,-9,-13,0,1
O=C(O)CCCCCCCCCCP(=O)(c1ccccc1)c1ccccc1,-8,14,21,3,-1,9
CCN1CCN(c2ccc(S(=O)(=O)N3CCCCC3)cc2NC(=O)/C=C/c2cc(OC)ccc2OC)CC1,11,40,3,-4,-9,101*
CC(OC(=O)c1ccc(Cl)nc1)C(=O)NCc1ccc2c(c1)OCO2 (stereo unspecified),-2,1,7,0,-1,-7
CCNC(=O)N(CC)C[C@H]1N[C@@](Cc2ccccc2)(C(=O)OC)[C@H]2C(=O)N(Cc3ccccc3)C(=O)[C@@H]12,-2,-1,7,-23,11,-7
CC(=O)c1ccc(S(=O)(=O)Nc2cccc(-c3ccc4nncn4n3)c2)cc1,58*,7,6,12,0,9
COCCOc1nc2c(c(=O)n(C)c(=O)n2C)n1Cc1cccc(OC)c1,5,87*,26,6,8,19
O=C(NCc1ccccc1C(F)(F)F)c1cccc2c1C(=O)c1ccc(N3CCC(N4CCCCC4)CC3)cc1S2(=O)=O,-28,?,-13,4,-13,106*
CCCCn1c(N)c(N(CCOC)C(=O)c2oc3c(Cl)cccc3c2C)c(=O)[nH]c1=O,0,-16,14,-16,-6,-6
